A short description of assay [1]: VALA_TUBIPS_Antagonist_TubuleLength: VALA Sciences human iPS-derived Endothelial Tubule Formation (TUBIPS) Antagonist Assay (AID 2284313). The method in brief:
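Cells grown 3 days with 10 ng/ml VEGF, then exposed to compounds in VEGF medium for another 3 days. After fixation, nuclear stain and CD31 immunofluorescence imaging gave mean total tubule length against 0.1% DMSO; suramin (100 uM) inhibition control.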

Assay [2] can be described thus: VALA_TUBHUV_Antagonist_TubuleLength: VALA Sciences human Umbilical Vein Endothelial Tubule Formation (TUBHUV) Antagonism Assay (AID 2284325). In a few lines:
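HUVEC–HDF co-culture (1:3) pre-grown 3 days with 10 ng/ml VEGF, then 3 days with compound plus VEGF. Fixed, nuclear and CD31 stained; total tubule length by imaging versus 0.1% DMSO; suramin 100 uM positive control.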

Assay [3] in a line: VALA_MIGHUV2_CellCount: Viability Assessment in the VALA Sciences human Umbilical Vein Endothelial Cell Migration (MIGHUV) Assay, Area of Scratch Wound after Recovery (AID 2284314). In a few lines:
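Scratch-wounded HUVEC monolayers received test chemical within 30 min, 6-point concentration response in triplicate, 0.1 % DMSO vehicle. After 24 h wound recovery, fixed cells were Hoechst-stained and nuclei imaged; loss of signal versus DMSO indicates reduced viability.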

Assay [4] can be described thus: VALA_MIGHUV2_Bcatenin: VALA Sciences human Umbilical Vein Endothelial Cell Migration (MIGHUV) Assay, Nuclear Translocation of beta-Catenin after Recovery (AID 2284315). In a few lines: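 HUVEC (4000 cells/well) scratch-wounded, dosed within 30 min over 6 concentrations in triplicate, recovered 24 h. After fixation, Hoechst and anti-beta-catenin immunofluorescence imaged for nuclear CTNB. Gain of signal versus 0.1% DMSO.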

Assay [5] can be described thus: VALA_MIGHUV1_ScratchOnly_CellCount: Viability Assessment in the VALA Sciences human Umbilical Vein Endothelial Cell Migration (MIGHUV) Assay, Scratch Wound Inhibited Recovery (AID 2284327). In a few lines: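 HUVEC scratched after 24 h culture, chemical added within 30 min at 6 concentrations in triplicate (0.1% DMSO vehicle). After 24 h recovery, fixed cells were counted by Hoechst nuclear imaging in the wound area.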

A short description of assay [6]: IUF_NPC1_cytotoxicity_72hr: Cytotoxicity Assessment at 72 hours in the Leibniz Research Institute for Environmental Medicine (IUF) Neural Progenitor Cell Proliferation Assay (NPC1) (AID 2284332).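 Also: rising LDH signal means more cytotoxicity.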 In a few lines: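 Single human fetal cortex neural progenitor spheres (GW 16-19, 0.25-0.35 mm) in EGF/FGF proliferation medium were exposed to compound for 72 h at 37C without renewal. Medium LDH release was read as resorufin fluorescence and fitted as gain-of-signal.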

The test system of a further assay is IYD (gene 389434). Description: CCTE_GLTED_hIYD: CCTE's human Iodotyrosine Deiodinase (xIYD) Inhibition Assay, Great Lakes Toxicology and Ecology Division (GLTED) Lab (AID 2284317). On the procedure: CCTE_GLTED_hIYD is a cell-free, single-readout assay that uses human iodotyrosine deiodinase (hIYD) enzyme produced with baculovirus-insect cell system. The assay is based on iodide release measured by the Sandell-Kolthoff method and is run in 96-well plate format with assay plates run in triplicate (n=3) with measurements taken at 3 hours after chemical dosing. Platewise-normalization was used based on positive control (3-Nitro-L-tyrosine, MNT) and negative/solvent controls (DMSO, NaOH).CCTE_GLTED_hIYD is the assay component measured from the CCTE_GLTED_hIYD assay. It measures substrate involved in regulation of catalytic activity using spectrophotometry. The assay measures the deiodination activity of human IYD on the substrate monoiodotyrosine (MIT). […] The free iodide is measured by the Sandell-Kolthoff reaction in which the rate of reduction of cerium (Ce+4 to Ce+3) by arsenic (As+3 to As+5) is increased by the presence of iodide. This is observed as the loss of yellow color in the reaction and the quantified by the change in absorbance at 420 nm. The change in reaction rate is proportional to the amount of iodide present.Data from the assay component CCTE_GLTED_hIYD was analyzed at the assay endpoint CCTE_GLTED_hIYD in the positive analysis fitting direction relative to DMSO as the negative control and baseline of activity. […]

The next assay relates to TTR (gene 7276). Description: CCTE_GLTED_hTTR_0.5uM: CCTE's human Transthyretin (hTTR) Inhibition Assay, with 0.5uM TTR, Great Lakes Toxicology and Ecology Division (GLTED) Lab (AID 2284320; active = hit-call score of the fitted dose curve at least 0.9, where 1 is the maximum; inactive = score below 0.9). The method in brief:
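Cell-free displacement assay in which human TTR at 0.5 uM was incubated with test chemical for 2 h. Displacement of the ANSA probe was read by fluorescence at 380 nm excitation/475 nm emission. Loss of signal was fitted in the positive direction versus DMSO.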

Records with an inconclusive call do not appear. Activity calls are given as the source filed them. The calls were made as follows, unless noted: active = hit-call score of the fitted dose curve at least 0.9, where 1 is the maximum; inconclusive = response in the unintended direction; inactive = score below 0.9.

In the case of `CCCC(CCC)C(=O)O`, the call in assay [1] and in assay [2] was inactive.

For the molecule `CCCCCCCCCC`, the call in assay [3], in assay [4] and in assay [5] was inactive.

For `Cn1cc[nH]c1=S`, the molecule was called inactive in assay [3], in assay [5] and in assay [6].

With `CCCCCCCCCCCCCCCCOS(=O)(=O)O`, in the assay on IYD (gene 389434), the AC50 – broadly, the concentration giving half of the maximal activity seen – is 32.7 µM (active).

In the case of `NC(=O)NN=Cc1ccc([N+](=O)[O-])o1`, the AC50 with IYD (gene 389434) is 74.4 µM (active).

For the molecule `O=S(=O)(O)CCC(F)(F)C(F)(F)C(F)(F)C(F)(F)C(F)(F)C(F)(F)F`, the AC50 in the assay on TTR (gene 7276) was 5.35 µM (active).

On to `FC(F)=C(F)C(F)(F)C(F)(F)C(F)(F)C(F)(F)C(F)(F)C(F)(F)F`, for which the AC50 with TTR (gene 7276) is 62.1 µM (active).

Regarding `Nc1ccn([C@@H]2O[C@H](CO)[C@@H](O)[C@@H]2O)c(=O)n1`, the call in assay [6] was inactive.

The values above are taken from PubChem BioAssay (EPA / NIEHS).
